# Measurements as given in PubChem BioAssay (Tox21).
# Where “and” joins values, the source holds several entries; their conditions need not be identical. Identical values can stand only once. Inconclusive results are not listed. Entries that show only a call come without a potency. A structure can be active in one record and inactive in another. Calls of active or inactive are those of the source. Unless noted, the call rests on the fitted dose curve; in most records, active means well fitted curve in the direction sought with a large enough effect in the repeat runs; inconclusive means weak or mixed curves; inactive means no such curve, though single readings can be large; an effect the other way counts as inactive or inconclusive.
# Experiments:
# [1] = qHTS assay to identify small molecule antagonists of the estrogen related receptor (ERR) signaling pathway from Tox21 library - cell viability counter screen (AID 1224834); further: nearly all actives have a fitted effect of over 30% in size; further: potency means the concentration at half of the fitted maximal effect
# Summary of the method: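 Seeded ERR cells were rested 6 h at 37 C/5% CO2 before compounds, positive and negative controls or DMSO were added. Incubation continued for 17.5 h, and viability was then quantified by CellTiter-Fluor fluorescence.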
# [2] = target: Luciferin 4-monooxygenase (Photinus pyralis) (UniProt P08659); assay: qHTS assay to identify small molecule inhibitors of firefly luciferase (AID 1224835); further: nearly all actives have a fitted effect of over 25% in size; further: potency means the concentration at half of the fitted maximal effect; on activity change, negative = inhibition: series mostly up to about 120 µM
# Summary of the method: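 Inhibition of purified Photinus luciferase is measured by luminescence. Substrate levels (D-luciferin, ATP) sit at their KM values. Each compound is tested in a concentration series.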
# [3] = qHTS assay to identify small molecule agonists of the constitutive androstane receptor (CAR) signaling pathway - cell viability counter screen (AID 1224836); further: series mostly up to about 92 µM; nearly all actives have a fitted effect of over 45% in size
# Summary of the method: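 Using CellTiter-Fluor, viability of HepG2 cells harbouring hCAR and CYP2B6-2.2kb was measured following 23 h incubation with a 15-concentration compound series plus PK11195 (0.75 uM final).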
# [4] = target: Nuclear receptor subfamily 1 group I member 3 (Homo sapiens) (UniProt Q14994); assay: qHTS assay to identify small molecule antagonists of the constitutive androstane receptor (CAR) signaling pathway (AID 1224838);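 further: HepG2 cells stably expressing hCAR with CYP2B6 luciferase reporter stimulated by CITCO; nearly all actives have a fitted effect of over 40% in size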; further: potency means the concentration at half of the fitted maximal effect
# Summary of the method: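 Human hepatoma HepG2 cells expressing hCAR and a CYP2B6 promoter (2.2 kb) luciferase construct; compound titration (15 points) with 50 nM CITCO final, 24 h at 37 C/5% CO2; luminescence via ONE-Glo after 30 min at room temperature.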
# [5] = qHTS assay to identify small molecule antagonists of the estrogen related receptor signaling pathway with the pleiotropic PPARgamma coactivator (PGC) from Tox21 10K library - cell viability counter screen (AID 1224840; active means well fitted cell-killing curve with a large enough effect in the repeat runs, not every such curve was filed as active; further: nearly all actives have a fitted effect of over 40% in size; further: potency means the concentration at half of the fitted maximal effect)
# Summary of the method: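 Seeded PGC/ERR cells (2,000/well, 6 h, 37 C/5% CO2) get compound by pin tool; 17.5 h incubation at 37 C; CellTiter-Fluor added, 30 min, fluorescence measured.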
# [6] = qHTS assay to identify small molecule antagonists of the estrogen related receptor signaling pathway with the pleiotropic PPARgamma coactivator (PGC) from Tox21 10K library (AID 1224841; call rule not given here; further: series mostly up to about 92 µM; actives are mostly falling curves and most rising ones were filed inactive; nearly all actives have a fitted effect of over 50% in size)
# Summary of the method: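 Test chemicals dissolved in DMSO were applied to pre-incubated (6 h) PGC/ERR cells at 2,000 cells/well for an 18 h, 37 C treatment; reporter luminescence was then read using One-Glo.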
# [7] = qHTS assay to identify small molecule agonists of the estrogen related receptor signaling pathway with the pleiotropic PPARgamma coactivator (PGC) from Tox21 10K library (AID 1224842); further: nearly all actives have a fitted effect of over 15% in size
# Summary of the method: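 Luminescence from One-Glo (30 min, room temperature) measured after PGC/ERR cells had 18 h at 37 C with pinned compound (23 nL in DMSO). Cells had been seeded at 2,000 per well and pre-incubated 6 h.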
# [8] = target: Nuclear receptor subfamily 1 group I member 3 (Homo sapiens) (UniProt Q14994); assay: qHTS assay to identify small molecule agonists of the constitutive androstane receptor (CAR) signaling pathway (AID 1224839); further: nearly all actives have a fitted effect of over 15% in size; further: potency means the concentration at half of the fitted maximal effect;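 on activation: HepG2 cells stably carrying human CAR and a CYP2B6 luciferase reporter; series mostly up to about 92 µM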
# Summary of the method: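 Double-stable HepG2 cells (hCAR, CYP2B6-2.2kb) seeded 4 h before compound addition. Exposure 24 h with 0.75 uM PK11195 final. Luciferase detected by ONE-Glo.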
# [9] = qHTS assay to identify small molecule antagonists of the constitutive androstane receptor (CAR) signaling pathway - cell viability counter screen (AID 1224837); further: series mostly up to about 92 µM; nearly all actives have a fitted effect of over 45% in size
# Summary of the method: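 To flag cytotoxic false antagonists, HepG2 hCAR/CYP2B6-2.2kb cells were treated 23 hr with 15-concentration compound series and 50 nM CITCO at 37 C/5% CO2; CellTiter-Fluor fluorescence was the measured end point.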
# Nuclear receptor subfamily 1 group I member 3 (Homo sapiens), sequence (Q14994 whole entry, looked up): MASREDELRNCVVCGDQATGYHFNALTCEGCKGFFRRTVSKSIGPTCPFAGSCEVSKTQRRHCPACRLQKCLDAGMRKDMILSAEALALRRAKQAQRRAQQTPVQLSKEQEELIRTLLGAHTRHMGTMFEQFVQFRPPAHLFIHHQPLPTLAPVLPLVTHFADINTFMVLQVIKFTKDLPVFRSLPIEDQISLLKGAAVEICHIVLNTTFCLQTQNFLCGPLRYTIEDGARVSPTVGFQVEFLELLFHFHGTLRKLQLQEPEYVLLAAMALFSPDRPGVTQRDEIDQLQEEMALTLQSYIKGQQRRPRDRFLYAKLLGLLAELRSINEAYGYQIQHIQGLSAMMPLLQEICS
# Luciferin 4-monooxygenase (Photinus pyralis), sequence (P08659 whole entry, looked up): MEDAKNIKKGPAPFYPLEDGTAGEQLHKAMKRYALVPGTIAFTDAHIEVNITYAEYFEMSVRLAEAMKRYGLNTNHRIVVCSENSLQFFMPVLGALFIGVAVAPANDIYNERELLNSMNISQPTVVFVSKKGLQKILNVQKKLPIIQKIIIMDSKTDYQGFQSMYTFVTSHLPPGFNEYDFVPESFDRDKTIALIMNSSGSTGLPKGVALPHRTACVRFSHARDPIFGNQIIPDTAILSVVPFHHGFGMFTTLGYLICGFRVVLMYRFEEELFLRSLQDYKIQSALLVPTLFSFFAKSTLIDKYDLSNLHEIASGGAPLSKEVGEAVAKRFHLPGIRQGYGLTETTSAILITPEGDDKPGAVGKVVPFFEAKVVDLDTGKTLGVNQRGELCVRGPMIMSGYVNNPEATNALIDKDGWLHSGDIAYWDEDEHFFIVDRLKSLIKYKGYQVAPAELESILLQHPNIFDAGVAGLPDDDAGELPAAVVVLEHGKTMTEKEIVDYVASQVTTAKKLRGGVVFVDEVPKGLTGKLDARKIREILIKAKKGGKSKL
compound,measurement,setting,value
CCCOC(=O)c1cncn1C(C)c1ccccc1 (stereo not given),Potency,[1],inactive
same,Potency,[2],inactive
same,Potency,[3],inactive
same,Potency,[4],inactive
same,Potency,[5],inactive
same,Potency,[6],inactive
same,Potency,[7],inactive
CCOC1Oc2ccc(OS(C)(=O)=O)cc2C1(C)C (stereo not given),Potency,[1],inactive
same,Potency,[2],inactive
same,Potency,[3],inactive
same,Potency,[4],inactive
same,Potency,[8],30.4 µM (active)
same,Potency,[5],inactive
COc1cc(CC(C)N)cc(OC)c1OC (stereo not given),Potency,[1],inactive
same,Potency,[2],inactive
same,Potency,[9],inactive
same,Potency,[4],inactive
same,Potency,[8],inactive
same,Potency,[5],inactive
same,Potency,[6],inactive
same,Potency,[7],inactive
CCOC(=O)CC(SP(=S)(OC)OC)C(=O)OCC (stereo not given),Potency,[1],inactive
same,Potency,[2],35.6 µM (active) and 38.9 µM (active)
same,Potency,[3],inactive
same,Potency,[4],inactive
same,Potency,[8],21.7 µM (active) and 26.6 µM (active)
same,Potency,[5],inactive
CC(C)(C)c1cc(O)ccc1O,Potency,[1],inactive
same,Potency,[2],71 µM (active) and inactive
same,Potency,[3],inactive
same,Potency,[4],inactive
same,Potency,[8],54.5 µM (active) and 61.1 µM (active)
same,Potency,[5],inactive
CCNP(=S)(OC)O/C(C)=C/C(=O)OC(C)C (stereo not given),Potency,[1],inactive
same,Potency,[2],inactive
same,Potency,[3],inactive
same,Potency,[4],inactive
same,Potency,[8],27.3 µM (active)
same,Potency,[5],inactive
CON(C)C(=O)Nc1ccc(Br)c(Cl)c1,Potency,[1],inactive
same,Potency,[2],39.9 µM (active)
same,Potency,[9],inactive
same,Potency,[4],inactive
same,Potency,[8],48.6 µM (active)
same,Potency,[5],inactive
same,Potency,[6],inactive
same,Potency,[7],inactive
CCC(C(N)=O)N1CCCC1=O (stereo not given),Potency,[1],inactive
same,Potency,[2],inactive
same,Potency,[9],inactive
same,Potency,[4],inactive
same,Potency,[8],inactive
same,Potency,[5],inactive
CC(C)[N+](C)(CCC(C(N)=O)(c1ccccc1)c1ccccc1)C(C)C,Potency,[1],inactive
same,Potency,[2],inactive
same,Potency,[3],inactive
same,Potency,[4],inactive
same,Potency,[8],inactive
same,Potency,[5],inactive
same,Potency,[6],inactive
same,Potency,[7],inactive
O=C(O)CBr,Potency,[1],inactive
same,Potency,[2],inactive
same,Potency,[3],inactive
same,Potency,[5],inactive
same,Potency,[6],inactive
same,Potency,[7],inactive
C#CC(C)(C)O,Potency,[1],inactive
same,Potency,[2],inactive
same,Potency,[3],inactive
same,Potency,[4],inactive
same,Potency,[8],inactive
same,Potency,[5],inactive
same,Potency,[6],inactive
same,Potency,[7],inactive
CCC(=O)c1ccc(Cl)cc1,Potency,[1],inactive
same,Potency,[2],inactive
same,Potency,[3],inactive
same,Potency,[4],inactive
same,Potency,[8],inactive
same,Potency,[5],inactive
same,Potency,[6],inactive
same,Potency,[7],inactive
CC(C)(N)Cc1ccccc1Cl,Potency,[1],inactive
same,Potency,[2],inactive
same,Potency,[3],inactive
same,Potency,[5],inactive
same,Potency,[6],inactive
same,Potency,[7],inactive
O=C(Cl)OCc1ccccc1,Potency,[1],inactive
same,Potency,[2],inactive
same,Potency,[3],inactive
same,Potency,[4],inactive
same,Potency,[8],inactive
same,Potency,[6],inactive
same,Potency,[7],inactive
Cc1ccc2c(c1)C1CN(C)CCC1N2 (stereo not given),"viability change, negative = cytotoxic",[1],8.02% [at 19 µM] (inactive)
same,"activity change, negative = inhibition",[2],-0.519% [at 23.6 µM] (inactive)
same,"activity change, negative = cytotoxicity",[9],1.97% [at 19 µM] (inactive)
same,"activity, negative = inhibition",[4],51% [at 19 µM] (inactive)
same,activation,[8],2.22% [at 19 µM] (inactive)
same,"viability change, negative = cytotoxic",[5],2.92% [at 19 µM] (inactive)
same,"activity, negative = inhibition",[6],-1.31% [at 19 µM] (inactive)
same,activation,[7],-0.364% [at 19 µM] (inactive)
COc1cc(CCN)cc(OC)c1OC,Potency,[1],inactive
same,Potency,[2],inactive
same,Potency,[9],inactive
same,Potency,[4],inactive
same,Potency,[8],inactive
same,Potency,[5],inactive
CCOP(=S)(OCC)SCCl,Potency,[1],inactive
same,Potency,[2],inactive
same,Potency,[9],inactive
C[N+]1(C)CCCCC1,Potency,[1],inactive
same,Potency,[2],inactive
same,Potency,[3],inactive
same,Potency,[8],inactive
same,Potency,[5],inactive
CS(=O)(=O)Cl,Potency,[1],inactive
same,Potency,[2],inactive
same,Potency,[9],inactive
same,Potency,[4],inactive
same,Potency,[8],inactive
same,Potency,[5],inactive
C(COCC1CO1)OCC1CO1 (stereo not given),Potency,[1],inactive
same,Potency,[2],inactive
same,Potency,[3],inactive
same,Potency,[4],inactive
same,Potency,[8],inactive
same,Potency,[5],inactive
same,Potency,[6],inactive
same,Potency,[7],inactive
NCC1(CC(=O)O)CCCCC1,Potency,[1],inactive
same,Potency,[9],inactive
same,Potency,[5],inactive
CC(C)C(C)(N)C#N (stereo not given),Potency,[2],inactive
same,Potency,[3],inactive
same,Potency,[9],inactive
same,Potency,[4],inactive
same,Potency,[8],inactive
same,Potency,[5],inactive
CCC1(c2cccc(O)c2)CCCCN(C)C1 (stereo not given),Potency,[2],inactive
same,Potency,[3],inactive
same,Potency,[9],inactive
CC(C)(N)Cc1ccc(Cl)cc1,Potency,[2],inactive
same,Potency,[3],inactive
same,Potency,[9],inactive
same,Potency,[4],inactive
same,Potency,[8],inactive
same,Potency,[5],inactive
CC#Cc1cc(C)nc(Nc2ccccc2)n1,Potency,[2],39.9 µM (active)
same,Potency,[3],inactive
same,Potency,[9],inactive
same,Potency,[4],inactive
same,Potency,[8],30.6 µM (active)
same,Potency,[5],inactive
CN(C)C(=O)Oc1cc(OC(=O)N(C)C)cc(C(O)CNC(C)(C)C)c1 (stereo not given),Potency,[1],inactive
same,Potency,[2],inactive
same,Potency,[9],inactive
same,Potency,[5],inactive
same,Potency,[6],inactive
same,Potency,[7],inactive
CCCC(C)C1(CC)C(=O)N=C(S)NC1=O (stereo not given),Potency,[1],inactive
same,Potency,[3],inactive
same,Potency,[9],inactive
same,Potency,[4],inactive
same,Potency,[8],inactive
same,Potency,[5],inactive
O=C(Cl)C(Cl)(Cl)Cl,Potency,[1],inactive
same,Potency,[2],inactive
same,Potency,[4],inactive
same,Potency,[8],inactive
same,Potency,[5],inactive
C[C@H]1CCCC(=O)CCC/C=C/c2cc(O)cc(O)c2C(=O)O1,Potency,[1],26.3 µM (active) and 17.8 µM (active)
same,Potency,[2],inactive
same,Potency,[4],20.9 µM (active)
same,Potency,[8],inactive
same,Potency,[5],23.4 µM (active)
CCOC(=O)C(SP(=S)(OC)OC)c1ccccc1 (stereo not given),Potency,[1],inactive
same,Potency,[2],inactive
same,Potency,[9],inactive
same,Potency,[4],inactive
same,Potency,[8],30.6 µM (active)
same,Potency,[5],inactive
same,Potency,[6],inactive
same,Potency,[7],inactive
CON(C)C(=O)Nc1ccc(Br)cc1,Potency,[2],inactive
same,Potency,[3],inactive
same,Potency,[9],inactive
same,Potency,[4],inactive
